MITF inh – human MITF inhibition, primary screen | O75030 | AlphaScreen MITF homodimerization, bead proximity signal | inhibition, % at 2.6 µM | 650,000 compounds, 0.91% hits | AID 1259374; in the data active = inhibition above about 50%
GPR151 ag – human GPR151 activation; activation, % at 11.2 µM; 650,000 compounds, 1% hits; AID 1508602; PathHunter beta-arrestin GPR151 cells, luminescence; Q8TDV0; in the data active = activation above about 4.9%
TEAD-YAP inh – TEAD-YAP interaction inhibition. HEK-TIYL cells, TEAD-Gal4/YAP UAS-luciferase luminescence. inhibition, % at 9.12 µM. 640,000 compounds, 1.4% hits. AID 1259422; in the data active = inhibition above about 32%
FBW7 activator – human FBW7 E3 ligase activation, primary screen. Q969H0. AlphaScreen FBW7–phospho-cyclin E peptide binding, activator screen. normalized activity (activation), % at 26.1 µM. 650,000 compounds, 0.13% hits. AID 1259310; in the data active = normalized activity above about 1.9%;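 also: purified mutant Fbw7 with reduced substrate affinity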
Target sequence (Q969H0 whole entry, looked up): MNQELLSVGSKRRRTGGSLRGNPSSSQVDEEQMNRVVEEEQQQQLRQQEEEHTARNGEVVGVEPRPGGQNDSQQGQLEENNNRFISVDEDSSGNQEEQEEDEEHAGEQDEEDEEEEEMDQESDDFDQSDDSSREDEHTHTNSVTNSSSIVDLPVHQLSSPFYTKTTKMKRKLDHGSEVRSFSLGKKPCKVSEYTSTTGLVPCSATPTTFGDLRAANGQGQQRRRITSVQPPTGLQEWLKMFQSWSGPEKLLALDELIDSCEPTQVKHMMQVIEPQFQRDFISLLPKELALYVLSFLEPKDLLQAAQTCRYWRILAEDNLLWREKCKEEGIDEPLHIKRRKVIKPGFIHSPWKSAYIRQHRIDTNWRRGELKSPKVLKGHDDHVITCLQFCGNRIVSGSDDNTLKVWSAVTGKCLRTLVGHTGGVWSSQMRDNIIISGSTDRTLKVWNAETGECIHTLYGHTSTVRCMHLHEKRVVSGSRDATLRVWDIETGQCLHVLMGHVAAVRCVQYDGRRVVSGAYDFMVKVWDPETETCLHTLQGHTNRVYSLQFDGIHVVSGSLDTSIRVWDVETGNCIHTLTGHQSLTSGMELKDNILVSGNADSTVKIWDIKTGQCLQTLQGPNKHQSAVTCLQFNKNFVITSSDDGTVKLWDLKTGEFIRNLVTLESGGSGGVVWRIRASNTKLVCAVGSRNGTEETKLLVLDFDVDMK
MITF inh conf – confirmation of human MITF inhibitors; AID 1259372; 4,700 compounds, 16% hits; inhibition, % at 2.6 µM; shares compounds with MITF inh; AlphaScreen MITF homodimerization, biotin/His-MITF beads;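 active = inhibition above a cutoff derived from the DMSO control wells, cut at about 28% in these data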;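 also: inhibitors lower the bead chemiluminescence by keeping MITF from dimerizing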
AlphaScreen DR – AlphaScreen optical interference, dose response counter-screen | shares compounds with MITF inh | AlphaScreen optical interference counterscreen, cell-free | IC50, µM | 480 compounds, 6% hits | AID 1259373; call rule not given here
AlphaScreen intf2 – counter-screen: compounds optically interfering with AlphaScreen | LysRS AlphaScreen counterscreen, signal interference, triplicate | 4,700 compounds, 7.6% hits | shares compounds with MITF inh | inhibition, % at 2.6 µM;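 active = inhibition above a cutoff derived from the DMSO control wells, cut at about 30% in these data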
Large screens that a line does not name were inactive (follow-up assays come after a bar, where shown); ! = not confirmed by another sample. The list is not random: actives were taken first. Their share in the collection is about 3.5%.

CC1CN(CCCOc2ccc(Br)cc2Cl)CC(C)O1 (configuration not stated)	MITF inh 58 | MITF inh conf inactive | AlphaScreen intf2 inactive
O=C(c1ccccc1)c1ccc(C(=O)N2CCN(c3ccccc3)CC2)o1	none
C=C1c2cccc(O)c2C(O)=C2C(=O)[C@]3(O)C(O)=C(C(N)=O)C(=O)[C@@H](N(C)C)[C@@H]3[C@@H](O)[C@H]12	MITF inh 54 | MITF inh conf 41! | AlphaScreen DR inactive | AlphaScreen intf2 inactive
Cc1sc2nc(CNCc3ccco3)[nH]c(=O)c2c1-c1ccccc1	MITF inh 58.0 | MITF inh conf inactive | AlphaScreen intf2 inactive
CSc1ccccc1NC(=O)CN(C)CC(=O)Nc1ccc(C(N)=O)cc1	none
Cc1cnc(Nc2ccc(-n3ccnc3)cc2)nc1Nc1ccccc1	MITF inh 52.2, TEAD-YAP inh 37.5 | MITF inh conf inactive | AlphaScreen intf2 inactive
CN(CCc1ccccn1)C(=O)c1cccc(F)c1	MITF inh 105.1 | MITF inh conf inactive | AlphaScreen intf2 inactive
C=CCc1cc(OC)ccc1OCCN(C)C	MITF inh 63 | MITF inh conf inactive | AlphaScreen intf2 inactive
Clc1ccc(OCC#CCn2ccnc2)cc1	MITF inh 58 | MITF inh conf inactive | AlphaScreen intf2 inactive
COc1ccc(C(=O)CC(=O)c2ccccc2O)cc1	none
COCCCNCCOc1c(C)cccc1C(C)(C)C	MITF inh 81 | MITF inh conf inactive | AlphaScreen intf2 inactive
CCOC(=O)c1c(NC(=O)CSc2nnc(CNC(=O)c3ccc(OC)c(OC)c3)n2-c2cccc(C)c2C)sc2c1CCC2	none
O=C1N=C(N2CCCCC2)S/C1=C\c1ccco1	none
Cc1cc(NC(=O)COC(=O)CCCCC(=O)c2[nH]c(=O)[nH]c2C)no1	MITF inh 116 | MITF inh conf 112 | AlphaScreen intf2 93
C=CC[C@@H]1/C=C(\C)C[C@H](C)C[C@H](OC)[C@H]2O[C@@](O)(C(=O)C(=O)N3CCCC[C@H]3C(=O)O[C@H](/C(C)=C/[C@@H]3CC[C@@H](O)[C@H](OC)C3)[C@H](C)[C@@H](O)CC1=O)[C@H](C)C[C@@H]2OC	MITF inh 111.3! | MITF inh conf 122.2 | AlphaScreen intf2 100.2
COc1ccc(C(CNCCC(=O)O)N(C)C)cc1 (configuration not stated)	MITF inh 55 | MITF inh conf inactive | AlphaScreen intf2 inactive
CCCS(=O)(=O)N1CCN(Cc2ccc(OC)c(OC)c2)CC1	MITF inh 53 | MITF inh conf inactive | AlphaScreen intf2 inactive
Cc1ccc(-c2csc3nc(CNCCN(C)C)[nH]c(=O)c23)cc1	MITF inh 96 | MITF inh conf inactive | AlphaScreen intf2 83
CCCNc1nc(Nc2nccc3ccccc23)nc2c1ncn2-c1ccccc1	none
CCn1c(C)nc2cc(C(=O)NNC(=O)COc3cccc(Br)c3)ccc21	MITF inh 85.6 | MITF inh conf inactive | AlphaScreen intf2 inactive
COC(=O)CCN1CCN(S(=O)(=O)c2ccc(OC)cc2)CC1	MITF inh 60 | MITF inh conf inactive | AlphaScreen intf2 inactive
O=C(Nc1cccc2ccccc12)c1ccccc1I	none
CCCNC(=O)c1ccc2c(c1)NC(=O)c1ccccc1S2	none
Fc1ccc(C2=CC(c3ccc(Cl)cc3)n3nnnc3N2)cc1 (configuration not stated)	none
Cc1ccnc(NC(=O)CSC2=NC(=O)C(c3ccccc3)C(=O)N2)c1 (configuration not stated)	MITF inh 92.7 | MITF inh conf inactive | AlphaScreen intf2 inactive
O=C(NCc1cccnc1)c1ccnc(-c2cccs2)c1	MITF inh 50.9 | MITF inh conf 29.8 | AlphaScreen DR inactive | AlphaScreen intf2 inactive
Cc1c(Cc2ccccc2)c(N2CCC(C)CC2)n2c(nc3ccccc32)c1C#N	none
Cc1ccc(C)c(N2C(=O)/C(=C/c3ccc(Cl)cc3)C=C2c2ccccc2)c1	none
COc1ccc(OC)c(-c2cc(Cl)c3c(c2)CC(CNC(=O)Cn2cncn2)O3)c1 (configuration not stated)	none
Cc1ccc(NC2=CC(=O)CC(c3ccccc3)C2)cc1 (configuration not stated)	TEAD-YAP inh 43
CC(Nc1ccc(C(F)(F)F)cc1[N+](=O)[O-])C(=O)O (configuration not stated)	none
Cc1ccc2[nH]c(=O)c(=O)[nH]c2c1	MITF inh 81.7 | MITF inh conf 53.3 | AlphaScreen DR inactive | AlphaScreen intf2 inactive
O=C(CN1Cc2ccccc2OC(c2ccccc2F)C1)NCC1CCS(=O)(=O)C1 (configuration not stated)	MITF inh 61 | MITF inh conf inactive | AlphaScreen intf2 inactive
COc1ccc(NC(=O)C(C)Oc2ccc3oc(=O)cc(C)c3c2)cc1 (configuration not stated)	none
CCCCOc1ccc(OCCOCCN2CCN(CC)CC2)cc1	MITF inh 65 | MITF inh conf inactive | AlphaScreen intf2 inactive
COc1ccc(CN2CCN(C3CC4CCC3C4)CC2)cc1OC (configuration not stated)	MITF inh 63 | MITF inh conf inactive | AlphaScreen intf2 inactive
CC(C)[C@H](Cn1nc(-c2ccc(F)c(F)c2)ccc1=O)NC(=O)Cc1ccsc1	none
Cc1cc(-c2nc3c4c5c(sc4[nH]c(=O)n3n2)CCCC5)c(C)o1	none
O=C1CCCN1CCCNc1cc(Cl)ncn1	none
OC(CNNc1c(F)c(F)cc(F)c1F)COc1ccccc1 (configuration not stated)	MITF inh 58 | MITF inh conf inactive | AlphaScreen intf2 inactive
COc1cc(Br)c(/C=N/N=C2/NC(=O)CS2)cc1OC	none
CCN1CCN(CCCOc2ccc(C#N)cc2)CC1	MITF inh 72 | MITF inh conf inactive | AlphaScreen intf2 inactive
CC1Cc2ccccc2N1C(=O)CN1CCN(C)CC1 (configuration not stated)	MITF inh 77 | MITF inh conf inactive | AlphaScreen intf2 inactive
CC1(c2cc(C(F)(F)F)n3nc(C(=O)N4CCC(c5ccncc5)CC4)cc3n2)CC1	MITF inh 56 | MITF inh conf inactive | AlphaScreen intf2 inactive
Cc1ccc(OCCN(C)C)c([N+](=O)[O-])c1	MITF inh 51 | MITF inh conf inactive | AlphaScreen intf2 inactive
COc1ccc(CN2CCN(CC3CC4C=CC3C4)CC2)c(OC)c1 (configuration not stated)	MITF inh 72.0 | MITF inh conf inactive | AlphaScreen intf2 inactive
N#CC(=C1N=c2ccccc2=N1)c1c(O)[nH]c2ccc(F)cc12	none
O=C1N(Cc2cccnc2)C[C@@H]2C[C@@H](c3ccc4c(c3)Cc3ccccc3-4)N3CCC[C@@]123	none
